Active and inactive are the calls of the source. Unless noted, no rule for the calls is given here.

Experiment [1] relates to Wnt5a (protein binding on small-molecule microarray). Briefly: Wnt5a binders on small-molecule microarray, primary screen, biophysical, 635/667 nm fluorescence (AID 1142).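 Also: fluorescence read at 667 nm with signal to noise per printed feature.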 The conditions noted are these: 635 nm fluorescence, higher = more signal.
Experiment [2] can be described thus: cell viability in Huh7 cells, primary screen, cytotoxicity control for HCV replication inhibitor project, CellTiter-Glo luminescence, basal, 48 h (AID 1143).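 Also: Huh7 hepatoma cells carrying a hepatitis C replication reporter with no stimulus; test concentration not given here.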 Particulars: Huh7 HCV replicon, higher = more signal, called active from +8 up or from −8 down. (In general: In ATP-based viability assays light output follows the ATP content of the culture.)
The nature of experiment [3]: P. aeruginosa biofilm formation inhibitors, primary screen, PAO1 strain, BacTiter-Glo luminescence, LB-PBS (AID 1144). The conditions noted are these: 12 h, higher = more signal.
Experiment [4] is described as follows: CREB reporter modulators without forskolin, primary screen, cell-based, PC12, CRE-LacZ reporter, unstimulated (AID 1145). Particulars: no forskolin, luminescence, 4.5 h, higher = more signal, called active from +8 up or from −8 down.
The nature of experiment [5]: CREB reporter modulators under forskolin, primary screen, cell-based, PC12, CRE-LacZ reporter, forskolin-stimulated (AID 1146).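 Also: PC12 cells with 6xCRE LacZ reporter stimulated by forskolin 10 µM; beta-galactosidase reporter signal reflecting CREB driven transcription.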 The conditions noted are these: luminescence, 4.5 h, higher = more signal, called active from +8 up or from −8 down.
In experiment [6] the target is Streptavidin (Streptomyces avidinii) (UniProt P22629). Briefly: streptavidin binders on small-molecule microarray, primary screen, artefact control for SMM compound annotation, biophysical, 635/667 nm fluorescence (AID 1147).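 Also: signal reflects streptavidin binding to arrayed compounds as a control protein.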 The conditions noted are these: streptavidin binding, higher = more signal.
Sequence of Streptavidin (Streptomyces avidinii) (P22629 whole entry, looked up): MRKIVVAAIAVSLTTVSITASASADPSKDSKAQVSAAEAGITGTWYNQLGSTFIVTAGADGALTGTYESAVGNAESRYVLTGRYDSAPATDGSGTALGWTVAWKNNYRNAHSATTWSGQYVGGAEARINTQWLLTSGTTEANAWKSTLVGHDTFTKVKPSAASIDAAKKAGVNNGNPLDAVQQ
A short description of experiment [7]: small-molecule binders of probe aInhba, primary screen, biochemical, small-molecule microarray, 635/667 nm fluorescence (AID 1148).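 Also: score merges 667nm spot fluorescence with signal-to-noise for antibody binding to printed compounds.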 The conditions noted are these: higher = more signal.
The target in experiment [8] is Torsin-1A (Homo sapiens) (UniProt O14656). Nature of the experiment: torsin A binders from cell lysate, primary screen, small-molecule microarray, wild-type, 635/667 nm (AID 1149). The conditions noted are these: COS7 hTOR1A-WT lysate, 635 nm fluorescence, higher = more signal.
Sequence of Torsin-1A (Homo sapiens) (O14656 whole entry, looked up): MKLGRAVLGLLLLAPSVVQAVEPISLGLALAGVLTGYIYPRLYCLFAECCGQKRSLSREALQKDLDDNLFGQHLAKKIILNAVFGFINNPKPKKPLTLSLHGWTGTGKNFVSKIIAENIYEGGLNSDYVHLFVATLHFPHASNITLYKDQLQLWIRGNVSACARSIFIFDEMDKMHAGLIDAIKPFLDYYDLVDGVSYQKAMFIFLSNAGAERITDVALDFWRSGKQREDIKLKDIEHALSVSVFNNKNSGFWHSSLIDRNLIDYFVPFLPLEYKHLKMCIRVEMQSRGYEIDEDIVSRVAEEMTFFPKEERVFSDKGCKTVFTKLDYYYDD
Experiment [9] has the same target. Nature of the experiment: small-molecule binders of mutant TOR1A in lysate, primary screen, cell lysate, small-molecule microarray, COS7 lysate, 635/667 nm fluorescence (AID 1150).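 Also: score pools 667 nm emission and signal to noise measuring lysate protein binding.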 The conditions noted are these: COS7 hTOR1A mutant lysate, 635 nm fluorescence, higher = more signal.
The subject of experiment [10] is Sonic hedgehog protein (Shh). Briefly: small-molecule binders of Shh protein, primary screen, biochemical, small-molecule microarray, 635/667 nm fluorescence (AID 1151).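 Also: Shh protein binding to compounds spotted on small-molecule microarray slides; score combines spot fluorescence intensity with signal-to-noise across triplicate slides.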 Particulars: small-molecule microarray binding, 635 nm fluorescence; higher = more signal.

For the compound `COc1cc2c(cc1OC)CN(C(=O)[C@@H]1[C@H]3C(=O)O[C@H](c4ccccc4)[C@H](c4ccccc4)N3[C@H](c3ccc(OCCO)cc3)[C@@]13C(=O)Nc1ccc(C#CCCO)cc13)CC2`, the composite z-score is 0.452 in experiment [1]; 1.64 in experiment [6]; -0.0812 in [7]; 0.431 in experiment [8]; 0.755 in [9]; 1.25 in experiment [10]. Moreover, the z-score in [2] was -4.91 (inactive); in experiment [3] it was -1.07 (inactive); in experiment [4], -0.465 (inactive); in [5] it was 0.0283 (inactive).

Turning to `COC(=O)[C@@]1(Cc2ccc(F)cc2)[C@H]2c3cc(C(=O)N4CCCC4)n(Cc4ccccc4)c3C[C@H]2CN1C(=O)c1ccccc1`, the composite z-score in experiment [1] is 0.379; in experiment [6] it was 1.38; in [7], -0.0413; in experiment [8], 0.0257; in experiment [9] it was 0.72; in [10] it was -0.447. Besides, the z-score is -3.69 (inactive) in experiment [2], 0.195 (inactive) in [3], -0.368 (inactive) in [4] and 0.339 (inactive) in experiment [5].

As to `NC(=O)NCC#Cc1ccc2c(c1)[C@]1(C(=O)N2)[C@H](c2ccc(OCCO)cc2)N2[C@H](c3ccccc3)[C@H](c3ccccc3)OC(=O)[C@H]2[C@@H]1C(=O)N1CCN(c2ncccn2)CC1`, the composite z-score was 0.132 in [1]; -0.373 in experiment [6]; 0.15 in experiment [7]; 0.539 in experiment [8]; 0.673 in experiment [9]; 1.5 in experiment [10]. Besides, the z-score was 0.342 (inactive) in experiment [2], -0.724 (inactive) in experiment [3], -0.491 (inactive) in experiment [4] and -0.301 (inactive) in experiment [5].

`CCOC(=O)C[C@H]1[C@H](OC(=O)Cc2ccc3c(c2)OCO3)[C@@H](NC(=O)c2ccccc2)c2cc(OCCCO)ccc2N1C(=O)c1ccccc1`: the composite z-score is -0.0373 in experiment [1]; 0.243 in experiment [6]; -0.128 in [7]; 0.0229 in experiment [8]; 0.403 in experiment [9]; 0.85 in experiment [10]. In addition, the z-score in [2] was -0.363 (inactive); in [3] it was -0.669 (inactive); in [4], 0.512 (inactive); in experiment [5] it was 0.484 (inactive).

Regarding `CCCCCCC#C[Si](O[C@H](c1ccccc1)c1cn(Cc2cccc(Cl)c2)nn1)(C(C)C)C(C)C`, the composite z-score in experiment [1] is -0.14; in experiment [6] it was 0.967; in [7], 0.0367; in experiment [8], 0.317; in [9], 0.213; in [10], 0.179. For the same compound, the z-score in [2] was -0.736 (inactive); in experiment [3], -0.628 (inactive); in experiment [4] it was -1.12 (inactive); in experiment [5], -0.687 (inactive).

For `O=C1CSC(c2cccc([N+](=O)[O-])c2)N1c1ccccc1` (stereo not given), the composite z-score in experiment [1] is 0.0388; in experiment [6], -0.545; in experiment [7] it was -0.147; in [8], 0.838; in experiment [9], 0.153; in experiment [10], 0.221. In addition, the z-score was -0.735 (inactive) in experiment [2], -0.249 (inactive) in [3], -0.321 (inactive) in experiment [4] and -0.567 (inactive) in experiment [5].

As to `COCCOC(=O)N1C(=O)[C@@]2(c3cc(C#CC4(O)CCCCCC4)ccc31)[C@H](C(=O)NC[C@H](O)c1ccccc1)[C@H]1C(=O)O[C@H](c3ccccc3)[C@H](c3ccccc3)N1[C@@H]2c1ccc(OCCO)cc1`, the composite z-score in [1] is -0.0894; in experiment [6], -0.0815; in experiment [7], 0.217; in experiment [8] it was 0.0969; in experiment [9] it was 0.124; in experiment [10], 1.72. Also, the z-score in experiment [2] was -3.38 (inactive); in experiment [3], -0.401 (inactive); in [4], -0.285 (inactive); in experiment [5], 0.0759 (inactive).

The record behind these values is PubChem BioAssay.
